Test results reported in PubChem BioAssay (NCATS).
Records with an inconclusive call do not appear. Activity calls are given as the source filed them. The call rests on the fitted dose curve; in most records, active means well fitted curve in the direction sought with a large enough effect; inconclusive means small, poorly fitted or top-dose-only effect, or another doubt; inactive means no such curve, though single readings can be large; an effect the other way counts as inactive or inconclusive.

What was measured:
[1] = Quantitative High-Throughput drug screen in 47 multiple myeloma cell lines against the NCATS MIPE library collection: NCIH929_DSMZ cell viability assay (AID 1918978); further: nearly all actives have a fitted effect of over 35% in size
In short: (§1)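 Viability after 48 h drug exposure was measured as ATP-dependent luminescence. Cells, 500 per well, sat at 37 °C under 5% CO2; DMSO wells set 100%, media-only wells 0%.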

[2] = Quantitative High-Throughput drug screen in 47 multiple myeloma cell lines against the NCATS MIPE library collection: OCIMY1_PLB cell viability assay (AID 1918979); further: series mostly up to about 46 µM; nearly all actives have a fitted effect of over 35% in size
In short: as §1

[3] = Quantitative High-Throughput drug screen in 47 multiple myeloma cell lines against the NCATS MIPE library collection: MM1R_ATCC cell viability assay (AID 1918981); further: nearly all actives have a fitted effect of over 35% in size
In short: as §1

[4] = Quantitative High-Throughput drug screen in 47 multiple myeloma cell lines against the NCATS MIPE library collection: L363_DSMZ cell viability assay (AID 1918984); further: nearly all actives have a fitted effect of over 40% in size
In short: as §1

[5] = Quantitative High-Throughput drug screen in 47 multiple myeloma cell lines against the NCATS MIPE library collection: LP1_DSMZ cell viability assay (AID 1918982); further: nearly all actives have a fitted effect of over 35% in size
In short: as §1

[6] = Quantitative High-Throughput drug screen in 47 multiple myeloma cell lines against the NCATS MIPE library collection: KMS28PE_JCRB cell viability assay (AID 1918983); further: nearly all actives have a fitted effect of over 35% in size
In short: as §1

Measured: Potency

COc1ccc(-n2nc(C(N)=O)c3c2C(=O)N(c2ccc(N4CCCCC4=O)cc2)CC3)cc1
inactive: [1] | [2] | [3] | [4]

Cc1cn2cc(C(=O)N(C)CCO)cc(N[C@@H]3CCOc4cccc(C)c43)c2n1
not listed: [4]
inactive: all other assays above
